# Source: PubChem (The Scripps Research Institute Molecular Screening Center)
# TEAD-YAP block – TEAD-YAP interaction inhibition | inhibition, % at 9.12 µM | HEK-TIYL cells, TEAD-Gal4/YAP UAS-luciferase luminescence | AID 1259422 | actives 1.4% (n = 640,000); in the data active = inhibition above about 32%;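 also: 0% = median of test compound wells and 100% = reference inhibitor wells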
# GPR151 ag – activators of human GPR151; Q8TDV0; PathHunter beta-arrestin GPR151 cells, luminescence; activation, % at 11.2 µM; actives 1% (n = 650,000); AID 1508602; in the data active = activation above about 4.9%;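 also: 0% = median of compound wells and 100% = cells with positive control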
# MITF primary – blocks human microphthalmia-associated transcription factor | O75030 | AlphaScreen MITF homodimerization, bead proximity signal | inhibition, % at 2.6 µM | actives 0.91% (n = 650,000); in the data active = inhibition above about 50%;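 also: 0% = vehicle wells with protein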
# FBW7 activator – human FBW7 E3 ligase activation, primary screen. Q969H0. AlphaScreen FBW7–phospho-cyclin E peptide binding, activator screen. normalized activity (activation), % at 26.1 µM. actives 0.13% (n = 650,000). AID 1259310; in the data active = normalized activity above about 1.9%;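 also: purified mutant Fbw7 with reduced substrate affinity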
# Target sequence (Q969H0 whole entry, looked up): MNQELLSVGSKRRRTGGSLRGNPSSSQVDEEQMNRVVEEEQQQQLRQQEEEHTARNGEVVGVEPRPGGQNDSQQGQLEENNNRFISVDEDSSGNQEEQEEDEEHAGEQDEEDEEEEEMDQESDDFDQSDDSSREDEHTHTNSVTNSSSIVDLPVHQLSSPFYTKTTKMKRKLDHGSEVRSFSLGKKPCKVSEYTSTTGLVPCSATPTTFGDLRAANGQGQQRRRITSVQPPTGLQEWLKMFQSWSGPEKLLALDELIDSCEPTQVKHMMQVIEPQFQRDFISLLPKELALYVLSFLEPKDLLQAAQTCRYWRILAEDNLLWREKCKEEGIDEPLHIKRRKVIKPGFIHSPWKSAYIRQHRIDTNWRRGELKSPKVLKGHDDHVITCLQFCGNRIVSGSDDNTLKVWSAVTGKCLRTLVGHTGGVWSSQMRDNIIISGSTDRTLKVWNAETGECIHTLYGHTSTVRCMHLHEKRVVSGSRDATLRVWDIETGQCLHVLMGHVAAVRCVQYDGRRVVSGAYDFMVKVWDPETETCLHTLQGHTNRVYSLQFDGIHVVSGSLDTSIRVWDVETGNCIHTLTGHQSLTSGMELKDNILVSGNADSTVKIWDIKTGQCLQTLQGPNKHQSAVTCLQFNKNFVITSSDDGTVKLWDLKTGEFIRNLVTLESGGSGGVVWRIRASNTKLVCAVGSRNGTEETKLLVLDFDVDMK
# Active calls of the source: *. Only some compounds are listed: those with a hit (about 3.5% of all), similar ones and a draw of the others.
SMILES,TEAD-YAP block,GPR151 ag,MITF primary,FBW7 activator
CC(C)CNC(=O)COC(=O)CNC(=O)c1cccc(F)c1,3,0,-10,0
CCN(CC)S(=O)(=O)c1ccc(-c2csc(=Nc3ccc(F)cc3)n2CCO)cc1,46*,1,22,0
O=C(O)c1c(-c2ccccc2)oc2ccc(O)cc12,-3,0,-2,-1
Cc1ccc(NC(=O)Cn2cc(S(=O)(=O)c3ccccc3)c(=O)c3cc(C)ccc32)cc1,-1,0,-7,0
COc1ccc(CCNc2nc(Nc3cc(OC)c(OC)c(OC)c3)nc3nc[nH]c23)cc1,61*,3,12,0
O=c1oc2ccc(Cl)cc2c(=O)n1-c1cccc([N+](=O)[O-])c1,75*,-3,-1,0
c1ccc(-n2cnc3c(Nc4ccc(N5CCOCC5)cc4)nc(Nc4ncccn4)nc32)cc1,16,0,2,0
CCc1cc2c(=O)c(-c3ccc4c(c3)OCO4)coc2cc1OC(C)=O,-46,-3,9,0
CC(=O)Nc1nc(-c2nc3ccccc3s2)cs1,38*,-5,3,0
CCCc1cc(C(=O)OC)c(NC(=O)/C=C/C(=O)O)s1,37*,0,-1,0
COc1ccccc1C(=O)N1CCN(c2cccc(C)c2C)CC1,47*,0,-4,0
COc1ccc(Nc2ccnc3c(-c4cccc(CO)c4)cnn23)cn1,98*,-3,5,0
C/C(=N\NC(=O)c1cc(C)oc1C)c1cccc([N+](=O)[O-])c1,-32,-1,10,0
O=C(CCc1ccccc1)NC(c1ccc2c(c1)OCO2)c1ccc2cccnc2c1O (stereo unspecified),83*,-1,16,-1
N#Cc1cc2cc3c(cc2nc1SCC(=O)Nc1ccccc1)OCCO3,-8,-1,-8,0
CC(=O)Nc1ccnn1C1CCN(Cc2ccc(-c3ccccc3)cc2)CC1,-17,0,14,0
CCc1cccc(C)c1NC(=O)CCCN1C(=O)COc2ccc(C)cc21,9,-1,16,0
CCOC(=O)C1=C(C)N=c2s/c(=C\c3cccc([N+](=O)[O-])c3)c(=O)n2C1c1ccccc1OC (stereo unspecified),-1,-2,3,0
COc1cccc(C2CC(=O)C=C(NCc3ccccc3OC)C2)c1 (stereo unspecified),52*,0,12,1
CCc1nc2sc(C(=O)c3ccc4c(c3)OCO4)c(N)c2cc1C,40*,0,-5,1
Cc1ccc(Cn2nnc3c(=O)[nH]c(C4CCCN(C(=O)CC(C)C)C4)nc32)cc1 (stereo unspecified),0,0,-1,0
CC(c1ccccc1)N1CC(O)=C(c2nc3ccccc3[nH]2)C1=N (stereo unspecified),55*,1,-1,0
CC1Cc2ccccc2N1S(=O)(=O)c1ccc2c(c1)oc(=O)n2C (stereo unspecified),49*,1,-3,0
Nc1ccc2sc3ccccc3c(=O)c2c1,-54,-2,-6,2.1*
CCCc1ccc(-c2ccc(C(=O)Oc3ccc(F)cc3)cc2)nc1,-18,2,14,0
SMILES,TEAD-YAP block,GPR151 ag,MITF primary,FBW7 activator
CC(=O)c1cccc(-c2cc(C(=O)NCc3cccc(C(F)(F)F)c3)ccn2)c1,5,1,8,0
Cc1cc(-c2ccc(NC(=O)[C@H]3COc4ccccc4O3)cc2)ccn1,75*,0,23,0
COc1ccc(C2=CC(c3cccc(OC)c3)n3ncnc3N2)cc1 (stereo unspecified),43*,2,2,0
COCCCN=C1NN=C(c2cc(C)n(Cc3ccco3)c2C)CS1,46*,1,-2,0
O=C(N/N=C/c1ccccn1)c1cccc2ccccc12,-29,-1,4,0
CC(=O)N(C1=C(N(C)C)C(=O)c2ccccc2C1=O)c1cccc(Cl)c1,93*,-5,24,-1
NCc1nc2ccncc2[nH]1,10,-2,-14,0
CCOC(=O)N1CCC(Nc2ncnc3c2cnn3-c2ccc(C)cc2C)CC1,39*,-1,-6,0
CCOC(=O)c1nn(-c2ccc(C)c(C)c2)cc1O,-35,0,-1,0
Cc1ccc(-c2nc(-c3cccnc3)no2)c(Cl)c1,22,-2,1,0
CC(C)[C@H](NC(=O)c1ccc(Cl)cc1)C(=O)OCC(N)=O,4,-1,10,0
COC(=O)c1ccc(C(=O)OC)c(NS(=O)(=O)c2cc(Cl)ccc2Cl)c1,1,1,-14,0
COCc1ccc(-c2ccc(OC3CCN(c4nccc(OC)n4)CC3)cc2)cc1,-6,2,3,0
c1ccc(-n2cnc3c(Nc4ccc5c(c4)OCO5)nc(Nc4ccc5ncccc5c4)nc32)cc1,12,0,-6,7.1*
NC(=S)N/N=C/c1c(O)ccc2ccccc12,4,-1,78*,0
c1ccc(CNc2nc(Nc3ccc4ncccc4c3)nc3c2ncn3-c2ccsc2)cc1,12,-2,2,0
CCN1CCN(CCCN2C(=S)N(c3ccc(Cl)cc3)C(=O)C2CC(=O)Nc2ccc(OC)cc2)CC1 (stereo unspecified),-2,0,0,1
CC1CCCCN1C(=O)c1ccc(S(=O)(=O)c2cccc(Cl)c2)c([N+](=O)[O-])c1 (stereo unspecified),38*,0,3,0
COCCCNC(=O)/C(C#N)=C/c1cn(Cc2ccc(F)cc2)c2ccccc12,44*,2,12,2
CCOC(=O)c1cc(C)sc1NC(=O)c1cc(-c2ccc(CC(C)C)cc2)nc2ccccc12,3,0,0,0
COc1ccc(C2=N/C(=C\c3cccnc3)C(=O)O2)c(Br)c1,4,-1,3,0
COc1ccc2c(c1)OCC(Cc1ccc(OC)c(O)c1)C2=O (stereo unspecified),50*,3,1,0
CSCC(=O)NCC1Cc2cc(F)cc(-c3ccc(C(C)=O)s3)c2O1 (stereo unspecified),4,-1,3,0
CC(C)c1ccccc1NC(=O)CCc1csc(NC(=O)c2ccc(F)cc2)n1,23,1,1,0
CS(=O)(=O)N(CC(=O)NCc1ccncc1)c1ccc(Cl)cc1,-8,1,-10,0
SMILES,TEAD-YAP block,GPR151 ag,MITF primary,FBW7 activator
CC(C)CNC(=O)c1ccccc1NC(=O)COc1ccccc1Cl,-1,1,0,0
COc1cc(C(Nc2cccc(C)n2)c2ccc3ccc(C)nc3c2O)cc(OC)c1O (stereo unspecified),33*,2,3,0
O=C(C1CC12CCN(Cc1ccccc1)CC2)N1CCN(Cc2cccs2)CC1 (stereo unspecified),10,-1,-6,0
CCC1CCCCN1C(=O)c1ccc(N2CC3CC(C2)c2cccc(=O)n2C3)c(NC(=O)c2ccc(C(C)(C)C)cc2)c1 (stereo unspecified),-15,-2,6,1
CCCNc1ccc2ncc(-c3ccc(N)cc3)n2n1,23,0,14,0
Cc1ccnc(NC(=O)c2ccccc2Cl)c1,35*,-5,13,1
CCOc1ccccc1-c1cc(C(=O)N/N=C(\C)c2cccs2)[nH]n1,49*,0,11,0
